What all share (conditions): mRNA level, 48 h; actives raise or lower the signal
Read-out in assay [1]: Bcl-2 (BID) gene, BID (gene 637)
Put plainly: LTEA_HepaRG_BID: Life Technologies and Expression Analysis (LTEA) Assay for Bcl-2 (BID) gene using HepaRG (AID 2283476). A digest of the protocol:
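HepaRG, 48 h exposure, 8-pt half-log series, top 100 uM, 0.5% DMSO vehicle, duplicates. Readout: BID mRNA by TaqMan qRT-PCR; housekeeping-normalized; bidirectional curve fit vs DMSO baseline.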

Read-out in a further assay: Caspase-3 (Homo sapiens) (UniProt P42574)
Put plainly: LTEA_HepaRG_CASP3: Life Technologies and Expression Analysis (LTEA) Assay for cysteine-aspartic acid protease (CASP3) using HepaRG (AID 2283477). The method in brief: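 HepaRG, 48 h exposure, 8 conc. (top 100 uM, half-log steps, duplicate), 0.5% DMSO vehicle; qRT-PCR of CASP3 transcript, housekeeping-normalised (ACTB/GAPDH/POLR2A); bidirectional curve fit vs DMSO baseline.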

Read-out in assay [2]: Cytochrome P450 (CYP24A1), CYP24A1 (gene 1591)
The assay can be described thus: LTEA_HepaRG_CYP24A1: Life Technologies and Expression Analysis (LTEA) Assay for Cytochrome P450 (CYP24A1) using HepaRG (AID 2283478). A digest of the protocol: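 qRT-PCR read-out: CYP24A1 transcript levels normalized to three housekeeping genes, bidirectional curve fits against 0.5% DMSO baseline. Human HepaRG cells treated 48 h with chemicals at eight concentrations from 100 uM in half-log steps.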

Read-out in assay [3]: Cytochrome P450 (CYP1A2), CYP1A2 (gene 1544)
Put plainly: LTEA_HepaRG_CYP1A2: Life Technologies and Expression Analysis (LTEA) Assay for Cytochrome P450 (CYP1A2) using HepaRG (AID 2283479). The method in brief: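 HepaRG, 48 h exposure, top 100 uM, half-log 8-pt, 0.5% DMSO vehicle, duplicates. Readout: TaqMan qRT-PCR of CYP1A2 mRNA, housekeeping-normalized (ACTB/GAPDH/POLR2A). Gain/loss fit relative to DMSO baseline.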

Read-out in assay [4]: cysteine-aspartic acid protease (CASP8), CASP8 (gene 841)
The assay can be described thus: LTEA_HepaRG_CASP8: Life Technologies and Expression Analysis (LTEA) Assay for cysteine-aspartic acid protease (CASP8) using HepaRG (AID 2283480). The method in brief: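 qRT-PCR readout of CASP8 mRNA, normalized to three housekeeping genes, after 48 h chemical exposure of HepaRG cells; 8-point half-log series, top 100 uM, 0.5% DMSO vehicle. Bidirectional curve fitting against DMSO baseline.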

Read-out in assay [5]: Cytochrome P450 (CYP2B6), CYP2B6 (gene 1555)
Put plainly: LTEA_HepaRG_CYP2B6: Life Technologies and Expression Analysis (LTEA) Assay for Cytochrome P450 (CYP2B6) using HepaRG (AID 2283481). A digest of the protocol:
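Read-out is CYP2B6 mRNA by TaqMan qRT-PCR, normalized to three housekeeping genes and fitted bidirectionally against 0.5% DMSO baseline. Human HepaRG cells received test chemicals for 48 h, top concentration 100 uM, half-log dilutions.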

Read-out in assay [6]: Cytochrome P450 2C19 (Homo sapiens) (UniProt P33261)
Put plainly: LTEA_HepaRG_CYP2C19: Life Technologies and Expression Analysis (LTEA) Assay for CYP2C19 using HepaRG (AID 2283482). The method in brief: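 HepaRG, 48 h chemical exposure, 8-pt half-log series from 100 uM in 0.5% DMSO, duplicates. Readout: CYP2C19 mRNA by TaqMan qRT-PCR, housekeeping-normalized. Bidirectional fit vs DMSO baseline; phenobarbital 1mM as induction control.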

Read-out in the next assay: CYP2C8 (gene 1558)
The assay can be described thus: LTEA_HepaRG_CYP2C8: Life Technologies and Expression Analysis (LTEA) Assay for CYP2C8 using HepaRG (AID 2283483). The method in brief:
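HepaRG (human liver line), 48 h chemical exposure, 8-pt half-log series from 100 uM, 0.5% DMSO vehicle. Readout: CYP2C8 transcript by qRT-PCR, housekeeping-normalized. Bidirectional fit vs DMSO baseline.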

Read-out in another assay: CYP2C9 (gene 1559)
Put plainly: LTEA_HepaRG_CYP2C9: Life Technologies and Expression Analysis (LTEA) Assay for CYP2C9 using HepaRG (AID 2283484). A digest of the protocol:
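HepaRG, 48 h dosing, 8-pt half-log series, top 100 uM, 0.5% DMSO vehicle. Read-out: CYP2C9 transcript by TaqMan qRT-PCR, housekeeping-normalized (ACTB/GAPDH/POLR2A). Gain or loss fitted vs DMSO baseline.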

Read-out in another assay: CYP2E1 (gene 1571)
The assay can be described thus: LTEA_HepaRG_CYP2E1: Life Technologies and Expression Analysis (LTEA) Assay for CYP2E1 using HepaRG (AID 2283485). A digest of the protocol: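 CYP2E1 transcript was measured by TaqMan qRT-PCR in human HepaRG cultures after 48 h chemical exposure (top 100 uM, half-log steps, 0.5% DMSO vehicle). Housekeeping-gene normalization; gain or loss fitted relative to DMSO baseline.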

Read-out in another assay: CYP4A11 (gene 1579)
The assay can be described thus: LTEA_HepaRG_CYP4A11: Life Technologies and Expression Analysis (LTEA) Assay for CYP4A11 using HepaRG (AID 2283486). The method in brief: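 CYP4A11 transcript levels were quantified by TaqMan qRT-PCR after HepaRG human liver cells were treated for 48 hours with test chemicals (top 100 uM, half-log dilutions, 0.5% DMSO). Gain or loss of signal was fitted relative to DMSO.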

Read-out in assay [7]: Cytochrome P450 3A4 (Homo sapiens) (UniProt P08684)
The assay can be described thus: LTEA_HepaRG_CYP3A4: Life Technologies and Expression Analysis (LTEA) Assay for CYP3A4 using HepaRG (AID 2283487). The method in brief:
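CYP3A4 transcript measured by TaqMan qRT-PCR and normalized to three housekeeping genes after 48 h chemical exposure of human HepaRG cells. Top concentration 100 uM, half-log steps, 0.5% DMSO vehicle; gain or loss fitted against DMSO baseline.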

Read-out in assay [8]: Pro-epidermal growth factor (Homo sapiens) (UniProt P01133)
Put plainly: LTEA_HepaRG_EGF: Life Technologies and Expression Analysis (LTEA) Assay for Epidermal growth factor (EGF) using HepaRG (AID 2283489). The method in brief: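 qRT-PCR readout of EGF transcript after 48 h chemical exposure of HepaRG cells; eight concentrations from 100 uM down in half-log steps, duplicate wells, 0.5% DMSO vehicle. Bidirectional curve fitting against DMSO baseline.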

Read-out in assay [9]: Ezrin (EZR), EZR (gene 7430)
Put plainly: LTEA_HepaRG_EZR: Life Technologies and Expression Analysis (LTEA) Assay for Ezrin (EZR) using HepaRG (AID 2283491). A digest of the protocol: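 HepaRG, 48 h chemical exposure, 8-pt half-log series from 100 uM, 0.5% DMSO vehicle, duplicates. Read-out: EZR mRNA by TaqMan qRT-PCR (Fluidigm array), housekeeping-normalized; bidirectional curve fit vs DMSO baseline.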

Read-out in assay [10]: Cytochrome P450 3A7 (Homo sapiens) (UniProt P24462)
Put plainly: LTEA_HepaRG_CYP3A7: Life Technologies and Expression Analysis (LTEA) Assay for CYP3A7 using HepaRG (AID 2283492). The method in brief:
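CYP3A7 transcript levels were read by TaqMan qRT-PCR on Fluidigm arrays after 48 h chemical exposure of human HepaRG cells, with housekeeping-gene normalisation. Eight half-log concentrations up to 100 uM in 0.5% DMSO were tested in duplicate.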

Read-out in another assay: CYP3A5 (gene 1577)
Put plainly: LTEA_HepaRG_CYP3A5: Life Technologies and Expression Analysis (LTEA) Assay for CYP3A5 using HepaRG (AID 2283493). A digest of the protocol: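 qRT-PCR read-out: CYP3A5 transcript in HepaRG lysates, housekeeping-normalized (ACTB/GAPDH/POLR2A), fitted bidirectionally against 0.5% DMSO baseline. Exposure 48 h, eight half-log concentrations up to 100 uM, duplicates.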

Read-out in assay [11]: Fatty Acid-Binding Protein 1 (FABP1), FABP1 (gene 2168)
Put plainly: LTEA_HepaRG_FABP1: Life Technologies and Expression Analysis (LTEA) Assay for Fatty Acid-Binding Protein 1 (FABP1) using HepaRG (AID 2283494). The method in brief:
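qRT-PCR readout of FABP1 transcript (normalized to three housekeeping genes) after 48 h chemical exposure of HepaRG cells; eight concentrations, half-log steps, max 100 uM, 0.5% DMSO vehicle; gain or loss fitted relative to DMSO baseline.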

Read-out in assay [12]: Cytochrome P450 4A22 (Homo sapiens) (UniProt Q5TCH4)
Put plainly: LTEA_HepaRG_CYP4A22: Life Technologies and Expression Analysis (LTEA) Assay for Cytochrome P450 4A22 (CYP4A22) using HepaRG (AID 2283495). The method in brief:
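HepaRG, 48 h post-plating -> serum-free induction medium; dosed 48 h, duplicate, 8 conc. (100 uM top, half-log), 0.5% DMSO. Readout: CYP4A22 mRNA by qRT-PCR, ACTB/GAPDH/POLR2A normalization; gain/loss fit relative to DMSO.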

Read-out in assay [13]: Early growth response protein 1 (EGR1) transcription factor, EGR1 (gene 1958)
The assay can be described thus: LTEA_HepaRG_EGR1: Life Technologies and Expression Analysis (LTEA) Assay for Early growth response protein 1 (EGR1) transcription factor using HepaRG (AID 2283490). A digest of the protocol:
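HepaRG, 48 h exposure, 8-pt half-log series from 100 uM, 0.5% DMSO vehicle; EGR1 transcript by TaqMan qRT-PCR (Fluidigm array), housekeeping-normalized; bidirectional fit relative to DMSO baseline.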

Read-out in assay [14]: DNA damage-inducible transcript 3 (DDIT3), DDIT3 (gene 1649)
The assay can be described thus: LTEA_HepaRG_DDIT3: Life Technologies and Expression Analysis (LTEA) Assay for DNA damage-inducible transcript 3 (DDIT3) using HepaRG (AID 2283488). The method in brief:
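qRT-PCR readout (Fluidigm TaqMan), housekeeping-normalized to ACTB, GAPDH, POLR2A. HepaRG cells, 48 h exposure, 8-point half-log series from 100 uM in 0.5% DMSO, duplicates. Gain or loss of signal fitted against DMSO baseline.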

Activity calls are given as the source filed them. How the source made its calls: active means hit-call score of the fitted dose curve at least 0.9, where 1 is the maximum; inactive means score below 0.9.

Chain of Cytochrome P450 2C19 (Homo sapiens) (P33261 whole entry, looked up): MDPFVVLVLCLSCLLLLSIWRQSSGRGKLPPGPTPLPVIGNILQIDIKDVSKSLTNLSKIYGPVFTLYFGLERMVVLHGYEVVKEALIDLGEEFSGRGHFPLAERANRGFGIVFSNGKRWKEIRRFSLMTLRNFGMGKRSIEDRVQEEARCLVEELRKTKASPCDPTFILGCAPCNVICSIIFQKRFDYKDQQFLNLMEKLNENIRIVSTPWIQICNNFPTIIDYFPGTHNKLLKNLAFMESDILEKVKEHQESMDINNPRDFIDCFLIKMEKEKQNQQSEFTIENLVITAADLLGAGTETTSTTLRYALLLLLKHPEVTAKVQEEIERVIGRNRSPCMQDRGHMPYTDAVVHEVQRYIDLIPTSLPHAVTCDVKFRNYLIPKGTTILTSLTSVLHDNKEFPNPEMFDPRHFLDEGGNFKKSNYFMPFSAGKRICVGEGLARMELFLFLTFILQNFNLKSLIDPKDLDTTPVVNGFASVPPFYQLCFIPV
Chain of Cytochrome P450 3A4 (Homo sapiens) (P08684 whole entry, looked up): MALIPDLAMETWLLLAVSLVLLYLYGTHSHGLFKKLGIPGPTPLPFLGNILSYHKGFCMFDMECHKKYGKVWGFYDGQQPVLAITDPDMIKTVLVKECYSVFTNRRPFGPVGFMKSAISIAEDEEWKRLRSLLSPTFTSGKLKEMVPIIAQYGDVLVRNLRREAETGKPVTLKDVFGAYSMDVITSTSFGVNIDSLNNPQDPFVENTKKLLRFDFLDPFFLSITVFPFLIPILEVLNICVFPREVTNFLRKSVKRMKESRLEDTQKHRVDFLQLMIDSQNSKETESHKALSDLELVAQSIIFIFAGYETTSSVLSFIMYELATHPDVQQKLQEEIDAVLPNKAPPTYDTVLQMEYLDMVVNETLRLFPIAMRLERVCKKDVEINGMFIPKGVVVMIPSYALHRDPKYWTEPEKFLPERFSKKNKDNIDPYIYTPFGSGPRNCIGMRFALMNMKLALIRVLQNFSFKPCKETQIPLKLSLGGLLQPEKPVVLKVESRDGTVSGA
Chain of Caspase-3 (Homo sapiens) (P42574 whole entry, looked up): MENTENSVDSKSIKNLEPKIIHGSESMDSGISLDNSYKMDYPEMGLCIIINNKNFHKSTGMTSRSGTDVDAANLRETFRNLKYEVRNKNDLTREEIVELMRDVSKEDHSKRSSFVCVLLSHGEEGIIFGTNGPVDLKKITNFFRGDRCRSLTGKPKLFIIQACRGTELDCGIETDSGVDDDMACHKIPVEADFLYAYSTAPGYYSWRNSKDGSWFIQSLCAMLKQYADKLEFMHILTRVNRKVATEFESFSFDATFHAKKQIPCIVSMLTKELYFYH
Chain of Cytochrome P450 3A7 (Homo sapiens) (P24462 whole entry, looked up): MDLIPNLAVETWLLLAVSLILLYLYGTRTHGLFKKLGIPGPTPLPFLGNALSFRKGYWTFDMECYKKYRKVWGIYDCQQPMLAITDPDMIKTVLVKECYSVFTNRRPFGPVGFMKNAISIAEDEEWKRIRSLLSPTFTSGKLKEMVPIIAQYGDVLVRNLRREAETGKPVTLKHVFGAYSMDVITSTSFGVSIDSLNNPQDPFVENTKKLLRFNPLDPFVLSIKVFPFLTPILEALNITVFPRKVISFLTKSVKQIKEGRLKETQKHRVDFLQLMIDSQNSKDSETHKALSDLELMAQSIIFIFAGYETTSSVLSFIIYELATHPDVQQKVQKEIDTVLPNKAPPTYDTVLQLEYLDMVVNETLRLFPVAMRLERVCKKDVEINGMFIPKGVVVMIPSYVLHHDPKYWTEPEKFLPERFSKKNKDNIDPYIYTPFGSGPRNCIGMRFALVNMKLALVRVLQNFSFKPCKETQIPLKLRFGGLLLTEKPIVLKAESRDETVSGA

Turning to `CCN(CC)c1nc(C)cc(OP(=S)(OC)OC)n1`, the call (in [1]; in the assay with Caspase-3 (Homo sapiens); in assay [2]; in assay [4]; with CYP2C8 (gene 1558); with CYP2C9 (gene 1559)) was inactive. In addition, the outcome (with CYP4A11 (gene 1579); in assay [8]; in [9]; with CYP3A5 (gene 1577); in assay [12]) was inactive. Also, the AC50 was 38 µM (active) in assay [3]; 2.79 µM (active) in assay [5]; 12.1 µM (active) in [6]; 37.4 µM (active) with CYP2E1 (gene 1571); 10.9 µM (active) in [7]; 8.23 µM (active) in [10]. For the same molecule, the concentration at half-maximal activity (AC50) in assay [11] was 50 µM (active).

On to `Cc1cnc(C2=NC(C)(C(C)C)C(=O)N2)c(C(=O)O)c1` (stereo not given), for which the result (in [1]; with Caspase-3 (Homo sapiens); in [2]; in assay [3]; in assay [4]; in [5]) was inactive. Also, the outcome (in [6]; with CYP2C8 (gene 1558); with CYP2C9 (gene 1559); with CYP2E1 (gene 1571); in the assay with CYP4A11 (gene 1579); in [7]) was inactive. Further, the outcome (in [8]; in assay [9]; with CYP3A5 (gene 1577); in assay [11]; in [12]) was inactive.

Consider `CCN(CC)C(=O)C(C)Oc1cccc2ccccc12` (stereo not given), for which the molecule was called inactive (in assay [1]; with Caspase-3 (Homo sapiens); in assay [2]; in assay [4]; with CYP2C8 (gene 1558); with CYP2C9 (gene 1559)). Moreover, the molecule was classed as inactive (in assay [8]; in assay [13]; in assay [9]; with CYP3A5 (gene 1577)). The AC50 was 26.4 µM (active) in assay [3]; 12 µM (active) in assay [5]; 12.6 µM (active) in assay [6]; 73.5 µM (active) in the assay with CYP2E1 (gene 1571); 79.1 µM (active) with CYP4A11 (gene 1579); 2.65 µM (active) in assay [7]. In addition, the AC50 in assay [11] is 70.4 µM (active); in assay [12], 78.3 µM (active).

For `CCCCC(C#N)(Cn1cncn1)c1ccc(Cl)cc1` (stereo not given), the result (in [1]; with Caspase-3 (Homo sapiens); in assay [2]; in assay [4]; with CYP2C9 (gene 1559); in [8]) was inactive. For the same molecule, the molecule was called inactive (in assay [13]; in assay [9]; in the assay with CYP3A5 (gene 1577)). The AC50 is 19.3 µM (active) in assay [3]; 3.06 µM (active) in assay [5]; 5.75 µM (active) in assay [6]; 12.1 µM (active) with CYP2C8 (gene 1558); 50 µM (active) with CYP2E1 (gene 1571); 41.5 µM (active) with CYP4A11 (gene 1579). In addition, the AC50 in assay [7] was 4.85 µM (active); in assay [11], 13.1 µM (active); in assay [12], 51.8 µM (active).

In the case of `COCC(=O)N(c1c(C)cccc1C)C(C)C(=O)OC` (stereo not given), the call (in assay [1]; with Caspase-3 (Homo sapiens); in [2]; in [3]; in assay [4]; with CYP2C8 (gene 1558)) was inactive. The outcome (with CYP2C9 (gene 1559); with CYP4A11 (gene 1579); in assay [14]; in [8]; in assay [13]; in assay [9]) was inactive. Moreover, the molecule was called inactive (in assay [10]; with CYP3A5 (gene 1577); in [12]). In addition, the AC50 in [5] was 1.23 µM (active); in assay [6] it was 3.91 µM (active); in the assay with CYP2E1 (gene 1571), 50 µM (active); in assay [11], 31.7 µM (active).

One may read the AC50 as the concentration giving half of the maximal activity seen.

For the origin of these results see PubChem BioAssay (EPA / NIEHS).
